# NR3A LBD binder = NR3A (human) ligand-binding domain modulation; NR3A LBD differential scanning fluorimetry, Tm shift; 0% = protein alone, 100% = glycine-bound protein; Tm shift relative to glycine control, % at 25 µM; 340,000 compounds, 2.5% hits;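 active = melting temperature shift of at least 10% of the positive control shift, at one fixed dose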
# ADAM17 inh = inhibits human ADAM17; recombinant ADAM17, EDANS/DABCYL FRET peptide cleavage; AID 720648; P78536; 370,000 compounds, 0.83% hits; inhibition, % at 6.95 µM;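 active = inhibition above the mean of compounds lying between control limits plus 3 SD, set per campaign, cut at about 8.5% in these data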;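 also: 0% = DMSO-only wells as the low control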
# proKLK7 act = proKLK7 (human) activation, primary screen | purified proKLK7, EDANS-DABCYL substrate fluorescence; 100% is mature enzyme control, 0% vehicle | activation, % at 7 µM | 370,000 compounds, 0.9% hits;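 active = activation above the mean of all tested compounds plus 3 SD, computed per campaign excluding outliers beyond control limits, cut at about 13% in these data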
# Target sequence (P49862 whole entry, looked up): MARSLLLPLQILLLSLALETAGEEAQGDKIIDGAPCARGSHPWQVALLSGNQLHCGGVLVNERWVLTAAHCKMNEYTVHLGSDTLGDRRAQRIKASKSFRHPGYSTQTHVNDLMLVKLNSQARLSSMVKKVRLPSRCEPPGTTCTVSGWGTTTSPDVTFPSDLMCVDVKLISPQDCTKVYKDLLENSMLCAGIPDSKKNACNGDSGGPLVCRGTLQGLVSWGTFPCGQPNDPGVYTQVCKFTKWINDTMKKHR
# FAS TE block = FAS thioesterase (human) inhibition. inhibition, % at 15 µM. 360,000 compounds, 0.67% hits. recombinant FAS-TE, OMFH fluorogenic substrate, fluorescence endpoint;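 active = compounds whose normalised, plate-corrected inhibition of enzyme fluorescence in the single-dose primary screen is 50% or more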;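 also: 0% = DMSO with enzyme and 100% = substrate without enzyme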
# ADAM10 inh = ADAM10 inhibition, QFRET primary screen | recombinant ADAM10, EDANS/DABCYL FRET peptide cleavage, 3 h | AID 720582 | 370,000 compounds, 0.62% hits | inhibition, % at 7 µM | O14672;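 active = inhibition above a per-campaign cutoff equal to the mean of compounds falling between control-based bounds plus 3 SD, cut at about 20% in these data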;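 also: 0% = DMSO wells while the 100% control is not disclosed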
# FAS-TE inh conf = FAS thioesterase (human) inhibition, confirmation; recombinant FAS-TE, OMFH fluorogenic substrate, fluorescence; 2,300 compounds, 45% hits; shares compounds with FAS TE block; inhibition, % at 15 µM;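 active = compounds inhibiting the enzyme by at least 50% at 15 µM in any one of the replicates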;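 also: 0% = enzyme with DMSO only and 100% = wells lacking enzyme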
# The depositor's hits bear a star; . = not tested or not shown. This is a sample that favours compounds with a hit; in the whole collection about 4.6% have one here.
SMILES,NR3A LBD binder,ADAM17 inh,proKLK7 act,FAS TE block,ADAM10 inh,FAS-TE inh conf
COC(=O)[C@]12C[C@H](CC(=O)NCCC(C)C)C(=O)N(CCC3=CCCCC3)C1=C[C@H](C(C)(C)C)O[C@@H]2C,.,8,0,.,8,.
COc1cc(/C=C(\C#N)c2nc3ccccc3s2)cc([N+](=O)[O-])c1O,-2,-2,0,51*,4,46*
O=C(c1ccc(Br)cn1)N1CCC(Oc2cccnc2)CC1,.,3,1,.,1,.
O=c1oc(-c2ccccc2F)nc2scc(-c3ccccc3)c12,2,2,0,86*,5,37*
CC(C)CCSc1nc(N)c(C#N)cc1C#N,-3,-29,-11,65*,-78,9
COc1ccc(-c2cc(C)no2)cc1S(=O)(=O)N1CCN(c2ccc([N+](=O)[O-])cc2)CC1,-1,1,0,50*,-3,32
COc1ccc([N+](=O)[O-])cc1C(=O)NCCOc1ccc(Cl)cc1,-3,1,0,63*,6,68*
CC(C)n1nnnc1C1(C)CCSCC(=O)N1Cc1cccc(C(F)(F)F)c1 (stereo unspecified),.,-5,0,.,-7,.
CCc1cccc(C)c1NC(=O)COC(=O)c1cc([N+](=O)[O-])ccc1N1CCOCC1,3,-4,0,68*,-5,69*
O=C(COC(=O)c1cc([N+](=O)[O-])ccc1N1CCOCC1)c1ccc(F)cc1,0,0,0,69*,3,40*
Cc1nc2sc(C(c3cccc(F)c3)N3CCC(C)CC3)c(O)n2n1 (stereo unspecified),1,-5,0,-9,3,.
Cc1cccc(C)c1N1CCN(c2nc(N(C)C)oc(=O)c2C#N)CC1,3,-3,1,56*,0,17
O=C(Nc1cccc(Cl)c1)O[C@@H]1CC[C@@]23CCCN2C(=O)CCC[C@H]3C1,.,2,.,.,5,.
CCCCCN(CCCCC)C(=O)C(CCC(=O)O)NC(=O)c1ccc(Cl)c(Cl)c1 (stereo unspecified),1,-3,-1,72*,0,74*
CN(C)c1ccc(C(=O)NCC2CCN(C(=O)C(=O)c3cccs3)CC2)cc1,.,1,1,.,1,.
OC(c1cccc(Cl)c1)c1ncc(-c2ccc(C(F)(F)F)cc2)[nH]1 (stereo unspecified),.,.,.,14,.,.
Cn1c(SCC(=O)N2c3ccccc3CCc3ccccc32)nnc1-c1cc2ccccc2cc1O,-2,3,-5,67*,1,9
CC(=O)c1ccc(N2CCN(S(=O)(=O)c3ccc(-c4cnc(C5CC5)o4)cc3)CC2)cc1,4,.,.,57*,.,43*
O=C(OCC#CCSc1nnc(-c2cccc3ccccc23)o1)c1ccncc1,.,-4,.,.,-17,.
CCCc1cc(Nc2c(C)n(C)n(-c3ccccc3)c2=O)n2c(nc3ccccc32)c1C#N,-12,-17,1,7,-71,.
O=C(CCCOc1ccccc1)Nc1ccc(S(=O)(=O)N2CCOCC2)cc1,0,4,0,6,13,.
O=C(/C=C/c1ccc(Cl)cc1Cl)c1nc2ccccc2[nH]1,-4,-1,1,0,5,.
CN(C(=O)COC(=O)c1c2c(nc3ccccc13)/C(=C/c1cccc([N+](=O)[O-])c1)CCC2)C1CCS(=O)(=O)C1 (stereo unspecified),3,-2,0,67*,8,14
O=C(Nc1ccccc1Oc1ccccc1)NC1CCCCN(Cc2cccc(Cl)c2)C1=O (stereo unspecified),.,1,1,.,1,.
CN(C)S(=O)(=O)c1ccc(Oc2ccccc2)cc1,-1,-3,0,1,-2,.
SMILES,NR3A LBD binder,ADAM17 inh,proKLK7 act,FAS TE block,ADAM10 inh,FAS-TE inh conf
O=S(=O)(Nc1ccc(-c2csc(-c3ccccc3)n2)cc1)c1ccccc1,20*,5,0,59*,13,44*
Cn1[nH]c(=O)c2ccccc2c1=O,1,-7,0,-4,-12,.
CC(=O)c1cccc(OC(=O)Oc2cccc(C(C)=O)c2)c1,-3,-4,0,50*,1,69*
O=C(NN=Cc1ccc(-c2ccccc2)cc1)c1cc(-c2ccc(Cl)cc2)n[nH]1,.,0,-1,.,0,.
CCOc1ccc(-n2c(SCC(=O)Nc3ccccc3-c3ccccc3)nnc2-c2ccncc2)cc1,.,2,0,.,1,.
O=[N+]([O-])c1cccc(NC(=S)N2CCc3ccccc3C2)c1,-4,1,0,51*,0,23*
O=C(CSc1nc2cc(Cl)ccc2c(=O)n1Cc1ccco1)Nc1ccc(S(=O)(=O)N2CCOCC2)cc1,3,4,-1,88*,15,18
Oc1ccc(/C=N/Nc2ccccc2)cc1,-1,-8,0,1,-12,.
CCO[C@@H]1OC(C(=O)N2CCCCCCC2)=C[C@H](c2ccc(C(F)(F)F)cc2)[C@H]1CCCO,1,3,-1,5,8,.
Cn1nnnc1Sc1ncnc2scc(-c3ccccc3C(F)(F)F)c12,-1,1,1,2,-1,.
CCCCCCCCN1C(=O)[C@@H](CC(=O)N2CCC(c3ccccc3)CC2)C[C@@]2(C(=O)OC)C1=C[C@H](COCc1ccccc1)O[C@@H]2C,.,0,0,.,8,.
Cc1n[nH]c(=O)nc1Nc1ccc(O)cc1,-1,-3,0,-7,1,.
Cc1onc(-c2ccccc2)c1C(=O)NCc1ccccc1F,-2,-2,0,-2,3,.
COc1ccc(/C=C2\SC(=O)N(CCNC(=O)C3CCN(S(=O)(=O)c4cccs4)CC3)C2=O)cc1,-13,-1,0,54*,6,16
Cc1ccc(-c2nnn(CC(=O)N(Cc3ccco3)C(C(=O)NC(C)(C)C)c3ccc(C)o3)n2)o1 (stereo unspecified),-5,0,1,14,7,.
CC(C)CC(=O)Nc1nc(-c2ccc(S(=O)(=O)N3CCOCC3)cc2)cs1,0,-7,0,52*,-14,20
O=C(NCc1cc(C(F)(F)F)cc(C(F)(F)F)c1)C1CC(c2c(Cl)cccc2Cl)=NO1 (stereo unspecified),-3,4,0,17,19,.
Cc1ccc(S(=O)(=O)N2C[C@H]3C(=O)C[C@@H]4C(=O)N(c5ccccc5)C(=O)[C@@H]4[C@@H]3C[C@H]2c2cccc(Cl)c2)cc1,.,-4,-1,85*,-8,1
CCCC[C@H]1C2CC(OC(=O)Nc3ccc(C#N)cc3)C(C2)[C@H]2CCCCN21 (stereo partly specified),.,-11,-1,.,-13,.
COC(=O)[C@]12C[C@H](CC(=O)NCCCCc3ccccc3)C(=O)N(Cc3ccc(Cl)cc3Cl)C1=C[C@H](C(C)C)O[C@@H]2C1CC1,.,-5,0,.,-7,.
O=c1cc(-c2ccc(O)cc2)oc2c([C@@H]3O[C@H](CO)[C@@H](O)[C@H](O)[C@H]3O)c(O)c([C@@H]3O[C@H](CO)[C@@H](O)[C@H](O)[C@H]3O)c(O)c12,-2,-3,-2,-10,-2,.
